Source: PubChem BioAssay
Sm TGR inh = qHTS Assay for the Inhibitors of Schistosoma Mansoni Peroxiredoxins; Schistosoma mansoni thioredoxin glutathione reductase (TGR), Q962Y6; purified TGR, DTNB reduction, TNB absorbance 405 nm; Potency, µM (top dose mostly 114 µM), without a hit: at the highest dose activity change, negative = inhibition, usual class: inhibitors; 360,000 tested, 3% active; note: potency is the fitted concentration of half-maximal effect; % is set by controls: 0 for no effect and ±100 for the full control effect; nearly all actives have a fitted effect of over 60% in size
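TGR 20 nM + NADPH 100 uM (dispensed conc.), cpd preinc 15 min RT; start with NADPH (500 uM addition) then DTNB (15 mM addition). Kinetic TNB absorbance, 405 nm filter. Four-parameter Hill fit across titration.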
SARS PLpro yeast = qHTS of Yeast-based Assay for SARS-CoV PLP; S. cerevisiae expressing SARS-CoV PLpro, growth rescue; Potency, µM (highest dose often 32.9 µM), for inactives: top-dose activity, positive = growth rescue, most hits filed as activators; 330,000 tested, 0.19% active; AID 485353, 2010; calls by dose curve; note: potency is the fitted concentration of half-maximal effect; 0% is about no effect; nearly all actives have a fitted effect of over 55% in size
HCMV inh = qHTS Assay for inhibitors of the human cytomegalovirus (HCMV); 410,000 tested, 4.5% active; AID 1259415, 2018; activity change, negative = inhibition, % at 57.5 µM; HFF cells, HCMV-luciferase reporter, 72 h; active compounds read low; in the data active = activity change below about -60%; inconclusive = no clear call, values can overlap the other calls; inactive = above about -39%; note: % is set by controls: 0 for no effect and ±100 for the full control effect
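HFF cells seeded 16 h at 37C, treated with compounds, infected with luciferase-reporter HCMV at MOI 1 PFU/cell; luciferase read at 72 h post infection, normalized to buffer-only and Salinomycin controls.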
Pf growth 48h = Primary qHTS for delayed death inhibitors of the malarial parasite plastid, 48 hour incubation. P. falciparum luciferase growth in erythrocytes, 48 h. Potency, µM (top dose mostly 28.7 µM), without a hit: at the highest dose activity change, negative = inhibition, actives largely listed as inhibitors. 310,000 tested, 5.9% active. AID 504832, 2011; note: potency is the fitted concentration of half-maximal effect; % is set by controls: 0 for no effect and ±100 for the full control effect
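A one-generation exposure of luciferase-tagged malaria parasites in RPMI 1640/Albumax erythrocyte culture, 37 C and 5% CO2. Inhibition is inferred from decreased luminescence after adding detection reagent.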
HCV inh = qHTS Assay for Inhibitors of Hepatitis C Virus (HCV). Huh7.5.1 HCVcc-Cre infection, luciferase reporter, 44 h. Potency, µM (top dose mostly 41.8 µM), for inactives: top-dose activity change, negative = inhibition, hits mostly inhibitors. 340,000 tested, 3.4% active. AID 651820, 2012; note: potency is the fitted concentration of half-maximal effect; % is set by controls: 0 for no effect and ±100 for the full control effect
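Cells (1,000/well) were plated 4 h before compound, then infected with HCVcc-Cre virus (~0.5 moi). After 44 h further culture, infection was read as luciferase luminescence following a 15 min substrate incubation at room temperature.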
Pf growth 96h = Primary qHTS for delayed death inhibitors of the malarial parasite plastid, 96 hour incubation; P. falciparum luciferase reporter growth, 96 h; Potency, µM (titrated, usually from 28.7 µM), for inactives: top-dose activity change, negative = inhibition, usual class: inhibitors; 320,000 tested, 6.9% active; AID 504834, 2011; note: potency is the fitted concentration of half-maximal effect; % is set by controls: 0 for no effect and ±100 for the full control effect
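Compounds incubated with erythrocytes infected by luciferase-expressing P. falciparum (2% hematocrit, 0.05% parasitemia final) for 96 hours, 37 C in 5% CO2. Growth inhibition scored as decreased luciferase luminescence.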
* hit, by the source's call; ? = inconclusive; · = no result given; [ ] = another dose, or the depositor's remark. Rows were chosen to be rich in hits. Some 15% of all compounds tested hit in one or more screens of this group. Unless noted, calls come from the whole dose curve; as a rule, active = well fitted curve in the direction sought with a large enough effect; inconclusive = small, poorly fitted or top-dose-only effect, or another doubt; inactive = no such curve, though single readings can be large; an effect the other way counts as inactive or inconclusive.

SMILES | Sm TGR inh | SARS PLpro yeast | HCMV inh | Pf growth 48h | HCV inh | Pf growth 96h
COc1ccccc1CC(=O)Nc1cc(S(=O)(=O)N2CCOCC2)ccc1N1CCOCC1 | -8% | -1% | 20 | ? | 1% | ?
COc1cc(NS(=O)(=O)c2ccc(NC(=S)NC(=O)c3ccc(F)cc3)cc2)nc(OC)n1 | 32µM* | -1% | 15 | 21% | 18% | -9%
COc1ccccc1CNC(=O)C(CC(C)C)NC(=O)C1CCC(C)CC1 (stereo unspecified) | 1% | 5% | 4 | · | 2% | 13µM*
Cc1cccc(-n2c3nc(=O)[nH]c(=O)c-3cc3cc([N+](=O)[O-])ccc32)c1 | -16% | 23% | -66* | 9% | 6% | -20%
Cc1noc(C)c1C(=O)NCCc1c(C)[nH]c2ccccc12 | -20% | -3% | 3 | 0% | -7% | ?
CCOc1cc(CNc2ccc(O)cc2)cc(Br)c1OCc1ccccc1 | -1% | · | -104* | · | · | ·
CSc1ccc(CCNC(=O)CCCn2c(=O)c3cccn3c3ccccc32)cc1 | 2% | · | -15 | · | · | ·
OC(c1ccc(Cl)cc1)c1nnc(Nc2ccc(F)c(Cl)c2)s1 (stereo unspecified) | · | · | -63* | · | · | ·
COc1ccc(C(=O)Cn2c(C(C)=O)nc3ccccc32)cc1 | · | · | -64* | · | ? | ·
CCCC(=O)Nc1nc(-c2ccc(OC)cc2)cs1 | 18% | -9% | 15 | 89% | ? | ·
CC(C)[C@H](NC(=O)[C@@H]1Cc2c([nH]c3ccccc23)C2c3ccccc3C(=O)N21)C(=O)N1CCC[C@@H]1C(=O)O (stereo partly specified) | 1% | -2% | -4 | -11% | 8% | 15µM*
CCOC(=O)c1c(-c2ccccc2)csc1NC(=O)CSc1nnc(C)s1 | -15% | -15% | ? | 2.9µM* | ? | ?
CC1(C)CC(=O)C=C(c2n[nH]nc2C2CC2)C1 | · | · | 10 | · | · | ·
OCC[C@@H]1C[C@H](O)[C@@H](O)[C@]2(CCc3ccccc3CO2)O1 | -17% | -3% | ? | 10% | 15% | 2%
NC(=O)C1CCN(CCCNC2CC(=O)N(Cc3ccc(N4CCCC4=O)cc3)C2=O)CC1 (stereo unspecified) | · | · | 18 | · | 8% | ·
COc1cc(OC)cc(-c2noc([C@H]3C[C@H](O)[C@@H](CO)O3)n2)c1 | · | · | 48 | · | · | ·
CCN(CC)C(=O)C1=C(C)N(Cc2ccccc2)C(=O)C(CC(=O)NC2CC2)C1 (stereo unspecified) | · | · | -19 | · | · | ·
CN1CCc2c(sc3nc(NN)n(-c4ccc(Cl)cc4)c(=O)c23)C1 | -22% | -2% | · | · | ? | ?
Cc1ccc(-c2cc(C(=O)N/N=C/c3ccc([N+](=O)[O-])o3)c3ccccc3n2)o1 | 40µM* | -7% | -21 | -25% | 11µM* | 3.3µM*
Cc1ccnc(NS(=O)(=O)c2ccc(NC(=O)CCc3ccccc3)cc2)n1 | -15% | 2% | 21 | 7% | 12% | -5%
Cc1cccc(CN2CCC(C(=O)Nc3ccc(-n4nc(C)cc4C)cc3)CC2)n1 | 0% | 3% | ? | -19% | 9% | ?
O=C(c1ccccc1)c1c(-c2ccccc2)[nH]n(-c2ccccc2)c(=O)c1=O | · | · | 9 | · | 6% | ·
C[C@H](NC(=O)c1nc[nH]c1C(=O)NCc1ccc(CNC(=O)OC(C)(C)C)cc1)c1ccccc1 | 1% | -1% | -14 | 10µM* | 7.1µM* | ?
Cc1cccc(NC(=O)CCS(=O)(=O)c2ccc3c(c2)oc(=O)n3C)c1 | ? | -1% | -22 | 5% | 9% | 8.3µM*
Cc1ccc(-c2nc(CS(=O)(=O)CC(=O)NCCc3ccccc3)c(C)o2)cc1 | 1% | · | 0 | · | · | ·
Cc1cc(F)ccc1N1CCC(N2CCN(C(C)C)C(CCO)C2)CC1 (stereo unspecified) | 40µM* | -4% | -12 | -21% | ? | 10µM*
